Shown are actives, neighbours in structure and some others; about 12% of the full set was active somewhere.
HP1b binding inh = inhibitors of HP1-beta chromodomain binding to methylated histone tails; Potency, µM (highest dose often 114 µM), for the others: at the top dose activity change, negative = inhibition, usual class: inhibitors; AID 540317; P83916; 0.56% of 390,000 active; AlphaScreen HP1-beta / biotin-H3K9me3 peptide binding; also: potency is read from the fitted curve at half-maximal effect; nearly all actives have a fitted effect of over 70% in size
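Compound inhibition of the preformed complex between 50 nM HP1-beta and 50 nM biotinylated H3K9me3 peptide was read by AlphaScreen. Buffer was PBS pH 7.4 with 0.01% Tween-20. Incubations ran 30 min at room temperature, with 10 ug/mL donor/acceptor beads.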
JMJD2A Tudor inh = blocks the human JMJD2A Tudor domain | 4.4% of 390,000 active | O75164 | AlphaScreen JMJD2A-Tudor / H3K4me3 peptide binding | Potency, µM (highest dose often 114 µM), without a hit: at the top dose activity change, negative = inhibition, most hits filed as inhibitors | AID 504339; also: potency is read from the fitted curve at half-maximal effect; % is scaled to controls: 0 for no effect and ±100 for the full control effect; nearly all actives have a fitted effect of over 50% in size
Target sequence (O75164 whole entry, looked up, the tested form may be a part): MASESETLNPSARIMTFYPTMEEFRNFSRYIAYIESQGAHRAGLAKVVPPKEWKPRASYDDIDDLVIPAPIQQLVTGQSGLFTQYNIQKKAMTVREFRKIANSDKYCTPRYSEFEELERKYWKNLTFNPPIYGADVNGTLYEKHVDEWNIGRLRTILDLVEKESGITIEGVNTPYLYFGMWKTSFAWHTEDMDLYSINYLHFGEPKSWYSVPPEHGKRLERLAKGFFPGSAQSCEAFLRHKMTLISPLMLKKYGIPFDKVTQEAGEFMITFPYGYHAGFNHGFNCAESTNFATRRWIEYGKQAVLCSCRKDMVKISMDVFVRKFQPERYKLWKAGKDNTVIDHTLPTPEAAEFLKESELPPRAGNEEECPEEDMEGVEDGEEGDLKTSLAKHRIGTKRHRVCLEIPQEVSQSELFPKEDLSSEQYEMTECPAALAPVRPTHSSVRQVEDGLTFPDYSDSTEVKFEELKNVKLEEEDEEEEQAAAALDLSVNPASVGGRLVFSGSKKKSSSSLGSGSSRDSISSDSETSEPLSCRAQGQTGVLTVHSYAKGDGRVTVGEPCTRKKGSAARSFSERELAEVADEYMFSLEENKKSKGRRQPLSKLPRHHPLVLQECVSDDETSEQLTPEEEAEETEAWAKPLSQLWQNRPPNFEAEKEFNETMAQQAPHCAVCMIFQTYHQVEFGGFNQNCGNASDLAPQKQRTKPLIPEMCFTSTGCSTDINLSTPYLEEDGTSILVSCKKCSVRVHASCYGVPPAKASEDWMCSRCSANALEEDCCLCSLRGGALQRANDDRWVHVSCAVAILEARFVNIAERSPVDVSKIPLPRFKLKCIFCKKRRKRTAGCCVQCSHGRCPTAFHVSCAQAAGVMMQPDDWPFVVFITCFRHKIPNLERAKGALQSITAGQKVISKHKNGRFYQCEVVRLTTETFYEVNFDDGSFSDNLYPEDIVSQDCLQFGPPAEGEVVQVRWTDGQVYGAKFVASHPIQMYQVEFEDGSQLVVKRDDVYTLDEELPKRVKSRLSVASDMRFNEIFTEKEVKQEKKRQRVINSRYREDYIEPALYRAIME
L3MBTL1 block = L3MBTL1 (human) inhibition. AlphaScreen L3MBTL1–H3K9me1 peptide binding. Potency, µM (doses to about 57.1 µM), for inactives: top-dose activity, negative = inhibition, actives largely listed as inhibitors. 0.66% of 230,000 active; also: potency is read from the fitted curve at half-maximal effect; % is scaled to controls: 0 for no effect and ±100 for the full control effect; nearly all actives have a fitted effect of over 60% in size
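First, the protein-peptide complex forms for 30 min at room temperature (L3MBTL1 50 nM, biotinylated H3K9me1 peptide 75 nM). Next, compounds are pin-transferred and incubated 30 min. Finally, AlphaScreen beads are added and read after 30 min.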
BAZ2B inh = blocks human BAZ2B; Q9UIF8; AlphaScreen BAZ2B-H3K14Ac peptide displacement; Potency, µM (highest dose often 114 µM), for the others: at the top dose activity change, negative = inhibition, usual class: inhibitors; 4.4% of 360,000 active; AID 504333; also: potency is read from the fitted curve at half-maximal effect; % is scaled to controls: 0 for no effect and ±100 for the full control effect; nearly all actives have a fitted effect of over 60% in size
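In this displacement format the biotinylated H3(5-23) peptide acetylated at Lys14 serves as ligand at 50 nM, with BAZ2B at 50 nM in PBS pH 7.4 containing 0.01% Tween-20. Donor and acceptor beads are 10 ug/mL final.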
Sfp inh = blocks B. subtilis Sfp PPTase activity; AID 1490; 3.5% of 310,000 active; Potency, µM, for inactives: largest response in the series, negative = inhibition, hits mostly inhibitors; Q9F4F7; Biochemical Sfp PPTase activity, qHTS;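 also: the enzyme is Sfp with the accession as filed and its product quenches rhodamine fluorescence; potency is read from the fitted curve at half-maximal effect; 0% = enzyme reaction without inhibitor and -100% = no enzyme wells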
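Fluorescence-quenching assay: 15 nM Sfp-PPTase preincubated 15 min at room temperature with compound, then 5 uM rhodamine-CoA and 12.5 uM BHQ-2-labelled YbbR peptide added. Fluorescence (ex 525/em 598 nm) read at start and after 30 min; difference gives rate.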
G9a block = G9a (human) methyltransferase inhibition; G9a H3K9 monomethylation, AlphaScreen, 2 h; Potency, µM (top dose mostly 102 µM), inactives show at the top dose activity, negative = inhibition, most hits filed as inhibitors; 8.8% of 350,000 active; also: potency is read from the fitted curve at half-maximal effect; % is scaled to controls: 0 for no effect and ±100 for the full control effect; nearly all actives have a fitted effect of over 75% in size
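AlphaScreen read-out: biotin-H3K9 peptide (500 nM) methylation by 20 nM enzyme with 20 uM SAM, 2 h at room temperature after 15 min compound preincubation; anti-monomethyl H3K9 antibody plus donor/acceptor beads, 10 min dark.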
JMJD2E inh-1 = JMJD2E demethylase inhibition by 8HQ compounds | JMJD2E demethylase, FDH-coupled NADH fluorescence | 89% of 130 active | Potency, µM (top dose mostly 57 µM), for the others: at the top dose activity, negative = inhibition, hits mostly inhibitors | AID 493212 | shares compounds with BAZ2B inh
JMJD2E inh-2 = confirmation of inhibitors of human JMJD2E demethylase; shares compounds with JMJD2A Tudor inh; Recombinant JMJD2E, FDH-coupled NADH fluorescence (FDH is formaldehyde dehydrogenase); Potency, µM (titrated, usually from 56.8 µM), inactives show at the highest dose activity change, negative = inhibition, actives largely listed as inhibitors; 93% of 140 active; AID 2677
FDH inh = FDH (Pseudomonas putida) inhibition counter-screen; shares compounds with JMJD2A Tudor inh; FDH enzyme assay, NADH fluorescence kinetic; Potency, µM (doses to about 56.7 µM), inactives show top-dose activity, negative = inhibition, usual class: inhibitors; 10% of 140 active
JMJD2E MALDI inh = blocks demethylation by human JMJD2E in a MALDI-TOF-MS assay; shares compounds with JMJD2A Tudor inh; recombinant JMJD2E demethylation, MALDI-TOF-MS; Potency, µM, usual class: inhibitors; 90% of 45 active; AID 2688;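 active = compounds whose IC50 for blocking JMJD2E demethylation is below 100 µM; inconclusive = dose dependent effect but IC50 above 100 µM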
* marks the source's active call; other numbers are inactive results; u = inconclusive; x = no result given; [ ] = dose if it differs, or a comment. Unless noted, calls follow the shape of the dose curve; as a rule, active = well fitted curve in the direction sought with a large enough effect; inconclusive = small, poorly fitted or top-dose-only effect, or another doubt; inactive = no such curve, though single readings can be large; an effect the other way counts as inactive or inconclusive.

SMILES	HP1b binding inh	JMJD2A Tudor inh	L3MBTL1 block	BAZ2B inh	Sfp inh	G9a block	JMJD2E inh-1	JMJD2E inh-2	FDH inh	others
Nc1ccc(-n2nc3ccccc3n2)cc1	99%	41%	x	x	x	x	x	x	x
O=S(=O)(NCc1ccccc1)c1ccc(O)c2ncccc12	x	x	x	x	x	x	32µM*	23µM*	-36%
COc1cc(Nc2nc(SCc3cccc(Cl)c3)nc3ccccc23)cc(OC)c1	68%	9%	x	10%	x	36%[59 µM]	x	x	x
COc1ccc(C(=O)[C@H]2[C@H]3C(=O)N(c4ccc(OC(C)=O)cc4)C(=O)[C@H]3C3C=CC=NN32)cc1 (stereo not given in full)	6%	-23%	x	-20%	2%	x	x	x	x
CC1(c2cccc3ccccc23)OC(=O)c2ccccc21 (stereo not given)	43%	7%	x	x	x	x	x	x	x
O=C1C(c2cccc(Br)c2)N(CCc2ccccc2)C(=O)CN1C1CCCCC1 (stereo not given)	25%	-14%	x	-10%	x	10%[59 µM]	x	x	x
Oc1cc(NCCc2cccnc2)cc2cccnc12	54%	40µM*	28µM*	5.6µM*	x	-47%[12.7 µM]	32µM*	32µM*	-27%	JMJD2E MALDI inh=u
CC(=O)c1cccc(N(C(=O)Cn2nnc3ccccc32)C(C(=O)NCc2ccccc2)c2ccc(F)cc2)c1 (stereo not given)	27%	-13%	x	6%	x	4%[59 µM]	x	x	x
Oc1ccc(COC2CCCC2)c2cccnc12	x	x	20µM*	13µM*	x	-31%[12.7 µM]	6.3µM*	6.3µM*	-9%
Cc1ccc(/C=C/c2onc(C)c2S(=O)(=O)N2CCC(C(=O)NCc3ccc(Cl)cc3)CC2)cc1	24%[57 µM]	-2%	x	2%	x	12%[59 µM]	x	x	x
COc1ccc(C(=O)N2CCN(C(=O)COc3ccc(Br)cc3)CC2)cc1OC	20%	-10%	x	-27%	x	-16%[59 µM]	x	x	x
Oc1cc(Nc2ccncc2)cc2cccnc12	41%	20µM*	22µM*	4µM*	x	-27%[12.7 µM]	25µM*	25µM*	-9%	JMJD2E MALDI inh=20*
O=C(Nn1c(=O)[nH]c2ccsc2c1=O)c1ccccc1	15%	-17%	9%	-1%	1%	12%[59 µM]	x	x	x
CSc1nc(N)c2ncn([C@@H]3O[C@H](COP(=O)(O)OP(=O)(O)OP(=O)(O)O)[C@@H](O)[C@H]3O)c2n1	x	x	x	x	-16%	37%[59 µM]	x	x	x
COc1ccc(CNC(=S)N2CCN(S(=O)(=O)c3cccc(F)c3)CC2)cc1	-1%	-19%	x	-14%	14%	x	x	x	x
CCCn1c(/N=C/c2ccccc2O)nc2ccccc21	50%	-7%	0%	-6%	1%	-30%[59 µM]	x	x	x
NC(=O)CC[C@@H]1NC(=O)[C@H](CO)NC(=O)c2cc([N+](=O)[O-])cc(I)c2NCCCC[C@@H](C(N)=O)NC(=O)[C@H](Cc2ccc(O)cc2)NC1=O	7%	-32%	-7%	-36%	2%	u	x	x	x
Oc1cccc2c(-c3nn[nH]n3)ccnc12	36%	13µM*	-6%	3.2µM*	x	13%[12.7 µM]	18µM*	10µM*	-18%	JMJD2E MALDI inh=18*
CN(C)c1ccc(-c2ccncc2)cc1	x	x	x	4%	24%	8%[2.33 µM]	x	x	x
Cn1ccc2c(OCC(=O)Nc3ccc(OC(F)(F)F)cc3)cccc2c1=O	21%	-5%	x	-9%	x	0%[59 µM]	x	x	x
Oc1ccc(COc2cccc3ccccc23)c2cccnc12	x	x	-3%	56µM*	x	u	10µM*	10µM*	-18%
COc1ccc(Nc2cc(O)c3ncccc3c2)cc1	x	x	32µM*	28µM*	x	17%[12.7 µM]	11µM*	9.1µM*	-36%	JMJD2E MALDI inh=22*
CN(C)c1cnc2c(O)cccc2c1	x	x	x	x	x	x	20µM*	18µM*	-27%
CC1(C)N=C(Nc2nc3ccccc3o2)NC2=C1C(=O)CCC2	x	-30%	x	x	x	x	x	x	x
O=S(=O)(Nc1ccccc1)c1ccc(O)c2ncccc12	x	x	x	x	x	x	9.1µM*	9.1µM*	-27%
SMILES	HP1b binding inh	JMJD2A Tudor inh	L3MBTL1 block	BAZ2B inh	Sfp inh	G9a block	JMJD2E inh-1	JMJD2E inh-2	FDH inh	others
Oc1ccc(CNCc2ccccc2F)c2cccnc12	x	25µM*	x	x	x	x	6.5µM*	u	-18%	JMJD2E MALDI inh=21*
Oc1ccc(CCc2c(F)cccc2F)c2cccnc12	x	-18%	x	x	x	x	8.1µM*	13µM*	0%	JMJD2E MALDI inh=39*
O=c1[nH]c(SCc2ccccc2)nc2c1CCCC2	34%	10%	x	11%	x	-8%[59 µM]	x	x	x
Oc1cc(Nc2cccnc2)cc2cccnc12	44%	45µM*	32µM*	7.9µM*	x	-1%[12.7 µM]	32µM*	32µM*	-18%	JMJD2E MALDI inh=30*
COc1ccc(CCNc2nc3c(c(=O)n(C)c(=O)n3C)n2Cc2ccccc2Cl)cc1OC	11%	-30%	x	-2%	x	-23%[59 µM]	x	x	x
CN(C)CCCNC(=O)c1ccc(-c2cc(O)c3ncccc3c2)cc1	-33%	20µM*	20µM*	7.1µM*	x	5%[12.7 µM]	32µM*	16µM*	0%
COc1ccc2oc(=O)c(C(=O)NCCc3c(C)[nH]c4c(C)cccc34)cc2c1	-14%	u	x	-37%	x	-27%[59 µM]	x	x	x
O=S(=O)(c1ccc(O)c2ncccc12)N1CCCCC1	x	x	x	x	x	x	18µM*	18µM*	-36%
CN1CCN(C2CCN(Cc3ccc(O)c4ncccc34)CC2)CC1	-6%	45µM*	14µM*	8.9µM*	x	-43%[2.33 µM]	3.2µM*	3.2µM*	-9%
Cc1cnc2c(O)cccc2c1	x	x	x	x	x	x	u	u	0%
Cc1ccc(NC(=O)c2cc3c(=O)n(Cc4ccco4)ccc3nc2C)cc1C	24%	u	x	-28%	x	-12%[59 µM]	x	x	x
Cc1ccc(NCc2ccc(O)c3ncccc23)c(F)c1	x	18µM*	x	x	x	x	0.71µM*	8.1µM*	-9%	JMJD2E MALDI inh=11*
Oc1cccc2cc(C3CC3)cnc12	x	x	x	x	x	x	20µM*	20µM*	-18%
CN1CCN(Cc2cc(COCc3ccccc3)c3cccnc3c2O)CC1	4%	18µM*	14µM*	10µM*	-1%	u	6.3µM*	6.3µM*	-27%
Cc1cc(OCCOCCN(C)CCO)cc(C)c1Cl	33%	-12%	3%	-4%	15%	-15%	x	x	x
O=C(Nc1ccc2nccnc2c1)N1CCCCCC1	65%	-11%	x	x	x	x	x	x	x
Oc1ccc(CNc2ccc(C(F)(F)F)cc2F)c2cccnc12	x	50µM*	x	x	x	x	2.2µM*	2.2µM*	-18%	JMJD2E MALDI inh=20*
NC(=O)c1ccnc2c(O)cccc12	24%	22µM*	14µM*	1.8µM*	x	-31%[0.501 µM]	3.2µM*	u	-27%

Screening results as filed in PubChem.
